The results in this text go back to PubChem BioAssay (Tox21).

Values joined by “and” are separate entries in the source; they are usually repeats but may differ in a detail not shown here. Equal values may be shown once. Results filed as inconclusive are left out. Active and inactive are the calls of the source. Unless noted, the call rests on the fitted dose curve; in most records, active means well fitted curve in the direction sought with a large enough effect in the repeat runs; inconclusive means weak or mixed curves; inactive means no such curve, though single readings can be large; an effect the other way counts as inactive or inconclusive.

The nature of test [1]: A CellTox Green Cytotoxicity Assay to monitor cytotoxicity in HepG2 cells - 0 hour (AID 1224882). Further: nearly all actives have a fitted effect of over 35% in size. An outline of the steps:
(§1)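 Fluorescent DNA-binding dye, 600 HepG2 cells/well, 5 h preincubation then compound in DMSO; same plates read at 0–40 h, 37 C.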

Test [2] in a line: A CellTox Green Cytotoxicity Assay to monitor cytotoxicity in HepG2 cells - 32 hour (AID 1224883). Further: nearly all actives have a fitted effect of over 50% in size. An outline of the steps: as §1
Test [3] is described as follows: A CellTox Green Cytotoxicity Assay to monitor cytotoxicity in HEK293 cells - 8 hour (AID 1224884). Further: nearly all actives have a fitted effect of over 35% in size. In outline: (§2)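 Homogeneous no-lysis format: HEK293 cell suspension mixed with CellTox Green reagent, seeded, incubated 5 h at 37 C/5% CO2, then dosed by pintool with compound in DMSO.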
Test [4] is described as follows: qHTS RealTime-Glo MT Cell Viability Assay in HepG2 cells - 16 hour (AID 1224885). Further: nearly all actives have a fitted effect of over 50% in size. An outline of the steps:
(§3)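 Viability was tracked continuously by NanoLuc luminescence from prosubstrate reduced by living HepG2 cells, at successive time points over 40 h of compound exposure. Cells with reagent were preincubated 5 h at 37 °C before compound addition.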

The nature of test [5]: qHTS RealTime-Glo MT Cell Viability Assay in HEK293 cells - 24 hour (AID 1224886). Further: top concentration of the series differs between compounds; nearly all actives have a fitted effect of over 50% in size. An outline of the steps: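 Viability tracked continuously by luminescence as live cells reduce a prosubstrate for NanoLuc; HEK293 cells preincubated 5 h, compound-treated at 37 C, and read at 0, 8, 16, 24, 32 and 40 h.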
A general note: In qHTS, concentration-response curves come from the screen itself.

Test [6] in a line: qHTS RealTime-Glo MT Cell Viability Assay in HEK293 cells - 8 hour (AID 1224887). Further: top concentration of the series differs between compounds; nearly all actives have a fitted effect of over 50% in size. An outline of the steps:
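Measured as luminescence from the same continuously cultured HEK293 wells at successive time points (0, 8, 16, 24, 32, 40 h) after compound addition. Reagent present from seeding; dosing at 5 h; incubation 37 C.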

Test [7] can be described thus: A CellTox Green Cytotoxicity Assay to monitor cytotoxicity in HEK293 cells - 16 hour (AID 1224888). Further: nearly all actives have a fitted effect of over 35% in size. In outline: as §2
Test [8] is described as follows: qHTS RealTime-Glo MT Cell Viability Assay in HepG2 cells - 0 hour (AID 1224889). Further: nearly all actives have a fitted effect of over 50% in size. In outline:
as §3

Test [9] is described as follows: A CellTox Green Cytotoxicity Assay to monitor cytotoxicity in HepG2 cells - 8 hour (AID 1224890). Further: nearly all actives have a fitted effect of over 45% in size. In outline:
as §1

The nature of test [10]: qHTS assay to identify small molecule antagonists of the estrogen receptor alpha (ER-alpha) signaling pathway using the BG1 cell line in the presence of 0.1 nM 17-beta-estradiol - cell viability counter screen (AID 1259241). Further: nearly all actives have a fitted effect of over 40% in size. An outline of the steps: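 Cytotoxicity counter-screen: live-cell protease activity measured by fluorescence (30 min reagent step) in the same wells. Cells were VM7Luc4E2 with endogenous ER-alpha and ERE-driven luciferase, treated 22 hr at 37C alongside 0.1 nM 17beta-estradiol final.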

Test [11] is described as follows: qHTS assay to identify small molecule antagonists of the androgen receptor (AR) signaling pathway using the MDA cell line in the presence of 0.5 nM R1881 - cell viability counter screen (AID 1259242). Further: nearly all actives have a fitted effect of over 45% in size. In outline:
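Human breast carcinoma MDA-kb2 cells, cultured without CO2, receive compounds alongside 0.5 nM (final) R1881 agonist. After 16 hr at 37C, viability is taken as live-cell protease signal.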

The target of test [12] is Estrogen receptor (Homo sapiens) (UniProt P03372). In words: qHTS assay to identify small molecule antagonists of the estrogen receptor alpha (ER-alpha) signaling pathway using the BG1 cell line in the presence of 0.1 nM 17-beta-estradiol (AID 1259244). Further: nearly all actives have a fitted effect of over 50% in size. Further: potency means the concentration at half of the fitted maximal effect. An outline of the steps:
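Seeding of stripped-serum-adapted VM7Luc4E2 cells, 24 h attachment, compound transfer, then 0.1 nM final 17beta-estradiol; after 22 h incubation, ONE-Glo reagent and luminescence reading.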

Test [13] in a line: qHTS assay to identify small molecule phospholipidosis (PLD) inducers (AID 1259344; active means well fitted curve in the direction sought with a large enough effect; an effect the other way counts as inactive or inconclusive). In outline: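 Read-out is LipidTOX Red fluorescence (ex 595/em 615) imaged in HepG2 cells after 24 h compound exposure at 37 C, with Hoechst nuclear counterstain (ex 352/em 461) allowing per-cell normalisation.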
The nature of test [14]: qHTS assay to identify small molecule HDAC inhibitors (AID 1259364).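 Further: wild-type HCT-116 cells with endogenous class I/II HDAC activity; top concentration of the series differs between compounds; nearly all actives have a fitted effect of over 45% in size.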 In outline: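 After a 2 hr compound incubation (37C, 5% CO2), HCT-116 cells seeded at 1,500/well the day before received HDAC-Glo reagent; signal read as luminescence after 30 min at room temperature.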
The nature of test [15]: qHTS assay to identify small molecule HDAC inhibitors - cell viability counter screen (AID 1259365). In outline: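 CellTiter-Glo luminescence (30 min, room temperature) reported viability after a 2 h compound exposure at 37 C. Cells: wild-type HCT-116, 1,500 per well, seeded the night before.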
The nature of test [16]: qHTS assay to identify small molecule agonists of the sonic hedgehog signaling (Shh) pathway - cell viability counter screen (AID 1259366). Further: nearly all actives have a fitted effect of over 50% in size. In outline:
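Cytotoxicity counter screen: CellTiter-Fluor reagent added after 23 h compound exposure, then 1 h at 37C and fluorescence read. Cells were 3T3 Gli1-Luc, seeded 2,000 per well and dosed 4 h post-plating.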

The nature of test [17]: qHTS assay to identify small molecule antagonists of the sonic hedgehog signaling (Shh) pathway - cell viability counter screen (AID 1259367). Further: nearly all actives have a fitted effect of over 55% in size. In outline: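 Fluorescence read-out (CellTiter-Fluor, 1 hr at 37C) taken after 23 hr compound treatment of 3T3 Gli1-Luc cells stimulated with conditioned medium. Cells were seeded at 2,000 per well and pre-incubated 4 hr.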
A short description of test [18]: qHTS assay to identify small molecule agonists of the sonic hedgehog signaling (Shh) pathway (AID 1259368; calls by dose curve;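 further: NIH/3T3-derived 3T3Gli1-Luc cells carrying a stable Gli1-driven firefly luciferase reporter; series mostly up to about 92 µM; nearly all actives have a fitted effect of over 15% in size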). An outline of the steps:
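Stable NIH/3T3 Gli1-Luc reporter clone; 24 hr cpd exposure after a 4 hr settling period; luminescence endpoint.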

Test [19] in a line: qHTS assay to identify small molecule antagonists of the sonic hedgehog signaling (Shh) pathway (AID 1259369; calls by dose curve; further: nearly all actives have a fitted effect of over 45% in size; further: potency means the concentration at half of the fitted maximal effect). In outline:
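Gli1 transcriptional reporter (firefly Luc) in NIH/3T3 background, conditioned-medium activated. 24hr exposure, luminescence endpoint.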

Test [20] concerns the target Androgen receptor (Homo sapiens) (UniProt P10275). As to the kind of experiment: qHTS assay to identify small molecule antagonists of the androgen receptor (AR) signaling pathway using the MDA cell line in the presence of 0.5 nM R1881 (AID 1259243). Further: nearly all actives have a fitted effect of over 50% in size. An outline of the steps: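 Cells: MDA-kb2 (MMTV-luc). Stimulus: 0.5 nM R1881. Time: 16 hr, 37C, no CO2. Detection: ONE-Glo luminescence after 30 min at RT.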

Chain of Androgen receptor (Homo sapiens) (P10275 whole entry, looked up): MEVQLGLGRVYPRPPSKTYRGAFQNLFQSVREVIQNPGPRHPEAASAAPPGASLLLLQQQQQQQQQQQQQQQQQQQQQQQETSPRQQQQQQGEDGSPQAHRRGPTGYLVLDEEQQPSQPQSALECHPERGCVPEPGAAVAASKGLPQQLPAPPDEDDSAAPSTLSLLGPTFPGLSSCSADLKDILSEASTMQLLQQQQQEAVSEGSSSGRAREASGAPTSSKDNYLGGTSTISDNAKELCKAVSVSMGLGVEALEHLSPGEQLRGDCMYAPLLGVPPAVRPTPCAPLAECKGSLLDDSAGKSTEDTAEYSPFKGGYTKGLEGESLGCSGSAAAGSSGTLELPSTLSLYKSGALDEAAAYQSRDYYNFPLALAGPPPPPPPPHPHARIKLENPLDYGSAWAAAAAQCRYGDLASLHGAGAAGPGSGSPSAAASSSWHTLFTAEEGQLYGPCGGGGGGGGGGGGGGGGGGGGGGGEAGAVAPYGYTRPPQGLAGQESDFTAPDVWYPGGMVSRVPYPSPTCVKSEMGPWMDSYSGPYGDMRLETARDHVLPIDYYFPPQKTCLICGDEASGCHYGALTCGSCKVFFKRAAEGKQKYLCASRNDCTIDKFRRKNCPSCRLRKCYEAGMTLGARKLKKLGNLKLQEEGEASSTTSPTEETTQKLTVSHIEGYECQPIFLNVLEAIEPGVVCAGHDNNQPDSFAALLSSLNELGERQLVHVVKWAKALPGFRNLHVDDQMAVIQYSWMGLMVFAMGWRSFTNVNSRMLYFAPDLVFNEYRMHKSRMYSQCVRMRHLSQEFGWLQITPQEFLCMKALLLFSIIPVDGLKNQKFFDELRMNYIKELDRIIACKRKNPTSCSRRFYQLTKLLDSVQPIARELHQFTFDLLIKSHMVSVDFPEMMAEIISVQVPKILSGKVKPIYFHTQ
Chain of Estrogen receptor (Homo sapiens) (P03372 whole entry, looked up): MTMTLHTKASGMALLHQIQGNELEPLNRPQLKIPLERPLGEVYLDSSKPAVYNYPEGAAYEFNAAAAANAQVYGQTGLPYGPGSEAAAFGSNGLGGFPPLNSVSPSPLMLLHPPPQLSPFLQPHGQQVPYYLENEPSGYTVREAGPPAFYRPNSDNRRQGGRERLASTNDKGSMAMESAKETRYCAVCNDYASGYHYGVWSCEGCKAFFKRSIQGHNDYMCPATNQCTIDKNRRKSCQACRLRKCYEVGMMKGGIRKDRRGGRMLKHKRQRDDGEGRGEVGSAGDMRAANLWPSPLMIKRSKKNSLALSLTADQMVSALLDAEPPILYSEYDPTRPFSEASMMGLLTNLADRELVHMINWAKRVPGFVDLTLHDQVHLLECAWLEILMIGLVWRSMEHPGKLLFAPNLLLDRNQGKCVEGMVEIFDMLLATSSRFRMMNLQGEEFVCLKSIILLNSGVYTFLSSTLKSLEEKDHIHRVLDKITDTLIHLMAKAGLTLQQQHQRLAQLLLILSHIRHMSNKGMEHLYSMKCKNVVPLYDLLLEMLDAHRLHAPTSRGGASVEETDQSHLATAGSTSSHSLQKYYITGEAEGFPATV

As to `NC(=O)c1cccnc1`, the Potency entry in [1], in test [2], in [3], in [4], in [5] and in test [6] was “inactive” in each case. The Potency entry in test [7], in [8], in test [9], in [10], in test [11] and in test [12] was “inactive” throughout. For the same compound, the Potency entry in [13], in test [14], in test [15], in test [16], in test [17] and in [19] was “inactive” throughout. In test [18], the result was inactive.
On to `C=CCc1ccc(O)c(OC)c1`, for which the Potency entry in test [1], in test [2], in [3], in test [4], in test [5] and in test [6] was “inactive” each time. In addition, the Potency entry in test [7], in [8], in test [9], in test [10], in [11] and in test [12] was “inactive” in each case. Further, the Potency entry in [13], in [14], in test [15], in test [16], in test [17] and in [19] was “inactive” in each case. Besides, the call in [18] was inactive.
In the case of `CN(C)CCOC(c1ccccc1)c1ccccc1`, the Potency result in [1], in test [2], in [3], in test [4], in test [5] and in [6] was “inactive” each time. In addition, the Potency entry in [7], in test [8], in [9], in test [10], in test [11] and in test [20] was “inactive” throughout. The Potency result in test [12], in [13], in [14], in test [15], in test [16] and in test [17] was “inactive” in each case. The Potency entry in [19] is “inactive”. Moreover, the compound was classed as inactive in [18].
Regarding `CCc1nc(N)nc(N)c1-c1ccc(Cl)cc1`, the Potency entry in [1], in [2], in test [3], in test [4], in [5] and in [6] was “inactive” in each case. The Potency entry in test [7], in test [8], in test [9], in [10], in test [11] and in test [13] was “inactive” throughout. In addition, the Potency entry in test [14], in [15], in test [16] and in test [17] was “inactive” in each case. Moreover, the Potency in test [12] was 31.1 µM (active) and 48.6 µM (active); in [19], 17.5 µM (active) and 27.3 µM (active). Also, the compound was called inactive in test [18].
`CN(N=O)C(=O)N[C@@H]1[C@@H](O)[C@H](O)[C@@H](CO)O[C@@H]1O`: the Potency result in test [1], in test [2], in test [3], in test [4], in test [5] and in test [6] was “inactive” throughout. The Potency entry in test [7], in test [8], in test [9], in test [10], in test [11] and in test [12] was “inactive” in each case. Also, the Potency result in [13], in test [14], in test [15], in [16], in test [17] and in test [19] was “inactive” in each case. The compound was called inactive in [18].
For `CCCCNC(=O)NS(=O)(=O)c1ccc(C)cc1`, the Potency entry in test [1], in test [2], in test [3], in [4], in [5] and in test [6] was “inactive” throughout. Further, the Potency entry in [7], in test [8], in test [9], in test [10], in test [11] and in test [13] was “inactive” in each case. Moreover, the Potency result in [14], in test [15], in test [16], in test [17] and in test [19] was “inactive” throughout. The result in test [18] was inactive.
